Assay results: PubChem BioAssay
This is one part of the list. Values without a mark were called inactive. Active and inactive are the calls of the source.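 The calls were made as follows, unless noted: active = inhibition above the mean over all tested compounds plus 3 SD, which no compound reached; inactive = the rest.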

Legend:
[1] = system: HIV-1 integrase (multimerization); assay: HIV-1 IN multimer formation enhancers, counter-screen for LEDGF/p75 integration inhibitor project, biochemical, TR-FRET (AID 1053131; in the data active = activation above about 8.9%); conditions: TR-FRET HIV-1 integrase multimerization, at 7.7 µM, hits give high values
[2] = TR-FRET optical interference artefacts, confirmation, artefact control for LEDGF/p75-dependent integration inhibitor project, biochemical, HIV-1 IN multimerization (AID 1053135); conditions: TR-FRET optical interference counterscreen, at 7.7 µM, hits give high values;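 also: 0% = integrase with antibodies and DMSO and 100% = antibodies without integrase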
[3] = system: HIV-1 integrase / human LEDGF/p75 complex; assay: inhibitors of HIV-1 IN-LEDGF/p75 DNA integration, confirmation, biochemical, TR-FRET (AID 1053136; in the data active = inhibition above about 14%); conditions: TR-FRET LEDGF/p75-dependent HIV-1 integration, at 3.7 µM, hits give high values

Compound	activation [1]	inhibition [2] [%]	inhibition [3]
COc1ccc(S(=O)(=O)N2CCCCC2)cc1C(=O)NC1CCS(=O)(=O)C1 (stereo not given)	-2.17%	10.9	-3.25%
CN(C)/C=C/C(=O)c1cnc2sccn2c1=O	0.96%	-3.51	1.19%
CCOC(=O)/C(C#N)=C\c1c(C)cc(C)c(COC(C)=O)c1C	0.2%	-1.03	3.21%
NC(=O)c1ccccc1NC(=O)c1ccccc1F	1.09%	-4.33	-4.54%
Cc1cc(=O)n2[nH]c(-c3sccc3-n3c(C)ccc3C)cc2n1	4.52%	-16.3	1.35%
COc1ccc(C(=O)/C=C/c2ccc(-c3ccccc3)cc2)cc1CSCC(=O)O	-1.35%	6.82	21.8% (active)
Cc1ccc(/C=C/C(=O)Nc2ccc([N+](=O)[O-])c(NC(=O)/C=C/c3ccc(C)o3)c2)o1	14.2% (active)	-71.7	41.9% (active)
CC(=NCc1ccc2c(c1)OCO2)C1=C(O)c2ccccc2C1=O	0.56%	-2.08	-0.38%
CCn1nc(C)c(CN2CCN(Cc3ccc(OC)c(C)c3C)C(CCO)C2)c1C (stereo not given)	-0.07%	0.39	-3.09%
CC(=O)OCC1(O)CC23CCC4c5ccoc5CCC4(C)C2CCC1C3 (stereo not given)	0.06%	-0.26	9.45%
